From PubChem BioAssay AID435009 (The Scripps Research Institute Molecular Screening Center, 2010)
Calls of active or inactive are those of the source. The rule behind the calls is not given here.

Assay: XO enzyme superoxide output inhibition – biochemical, IC50, set 2, NOX1 inhibitor project, late-stage follow-up (AID 435009)
Settings: Xanthine oxidase enzyme assay, ROS/superoxide detection

IC50, inactive:
Oc1c(Br)cc(/C=N/Nc2c(Cl)cncc2Cl)cc1Br > 5 µM
CN(C)c1ccc(/C=N/Nc2c(Cl)cncc2Cl)cc1 > 5 µM

IC50, active:
Fc1ccc(NC(=S)NNC(=S)Nc2ccccc2)cc1 0.5 µM
CSc1ccc(NC(=O)Nc2ccc(N(C)C)cc2)cc1 1.2 µM
CN(C)c1ccc(NC(=O)Nc2ccc(OCc3ccccc3)cc2)cc1 1.3 µM
Cc1cc(Cl)ccc1NC(=S)NNC(=S)Nc1ccc(F)cc1 3.3 µM
FC(F)(F)c1ccc2c(c1)Nc1ccccc1S2 5 µM
COc1cc(-c2nc(-c3ccccc3)c(-c3ccccc3)[nH]2)ccc1O 0.01 µM
COc1cc(-c2nc(-c3ccccc3)c(-c3ccccc3)[nH]2)cc(OC)c1O 0.9 µM
